The values that follow come from ChEMBL document CHEMBL4296182, “CO-ADD screening of NIH NCI Diversity Set V”.

For part of these data: Results with a measured potency or affinity are listed apart.

One test concerns Staphylococcus aureus. Put plainly: Antibacterial activity against Staphylococcus aureus MRSA ATCC 43300 (CO-ADD:GP_020); MIC in CAMBH media using NBS plates, by Resazurin F(560/590). It counts as functional. The following applies: Concentration 20 uM, ASSAY_TEST Inhibition of Bacterial Growth, detection method Resazurin, Fluorescence (ex560/em590), MEDIA CAMHB, plate type 384well, CORNING #3640, time 18 hr. A general note: The colour change of resazurin is a common sign of viable cells or microbes.

The next test has as its system Acinetobacter baumannii. Put plainly: Antibacterial activity against Acinetobacter baumannii ATCC 19606 (CO-ADD:GN_034); MIC in CAMBH media using NBS plates, by Resazurin F(560/590). It counts as functional. The conditions noted are these: Concentration 20 uM, ASSAY_TEST Inhibition of Bacterial Growth, detection method Resazurin, Fluorescence (ex560/em590), MEDIA CAMHB, plate type 384well, CORNING #3640, time 18 hr.

Another test concerns Escherichia coli. As to the kind of experiment: Antibacterial activity against Escherichia coli ATCC 25922 (CO-ADD:GN_001); MIC in CAMBH media using NBS plates, by Resazurin F(560/590). It counts as functional. The following applies: Concentration 20 uM, ASSAY_TEST Inhibition of Bacterial Growth, detection method Resazurin, Fluorescence (ex560/em590), MEDIA CAMHB, plate type 384well, CORNING #3640, time 18 hr.

For another test, the system named is Klebsiella pneumoniae. The conditions noted are these: Concentration 20 uM; ASSAY_TEST Inhibition of Bacterial Growth; detection method Absorption (OD600); MEDIA CAMHB; plate type 384well; NBS; CORNING #3640; time 18 hr.
For a further test, the system named is Candida albicans. The conditions noted are these: 20 µM.
Another test has as its system Cryptococcus neoformans. The following applies: Concentration 20 uM; ASSAY_TEST Inhibition of Fungal Growth; detection method Resazurin; Absorption (OD600-OD570); plate type 384well; NBS; CORNING #3640.

Usually Inhibition stands for the relative decrease from the control value, in per cent. Consider `O=C1CSC(c2cccs2)N1c1nncs1` (centres undefined), for which the Inhibition in the test with Staphylococcus aureus is 13.4%; in the test on Acinetobacter baumannii it was -18.82%; in the test on Escherichia coli it was 13.34%; with Klebsiella pneumoniae it was 3.03%; with Candida albicans, -0.07%; in the test on Cryptococcus neoformans it was -10.32%.
Take `N#C/C(=C\c1ccc(C#N)cc1)C(=O)c1ccccc1`: the Inhibition was -10.06% with Staphylococcus aureus; -6.48% with Acinetobacter baumannii; 6.05% in the test with Escherichia coli; 15.1% with Klebsiella pneumoniae; 8.77% in the test with Candida albicans; -10.85% with Cryptococcus neoformans.
Take `FC(F)(F)c1cccc(OCC2CN=C(S)O2)c1` (centres undefined): the Inhibition in the test on Staphylococcus aureus was 8.92%; with Acinetobacter baumannii, 11.68%; in the test on Escherichia coli, -6.27%; in the test on Klebsiella pneumoniae, 16.05%; in the test on Candida albicans, 8.74%; with Cryptococcus neoformans it was 3.63%.
For the compound `c1ccc(-c2ccc3c(c2)NCCN3)cc1`, the Inhibition in the test with Staphylococcus aureus was 0.03%; with Acinetobacter baumannii it was -10.39%; with Escherichia coli, 5.22%; in the test on Klebsiella pneumoniae it was 8.37%; with Candida albicans it was -1.02%; in the test with Cryptococcus neoformans, 1.51%.
On to `Cc1cccc2cc3cccc(C)c3nc12`, for which the Inhibition in the test with Staphylococcus aureus was -5.52%; with Acinetobacter baumannii, -11.71%; with Escherichia coli it was -1.48%; in the test on Klebsiella pneumoniae, 1.32%; with Candida albicans, 0.25%; in the test on Cryptococcus neoformans, -5.61%.
As for `CCOC(=O)Nc1ccc2nc(N3CCCCCC3)sc2c1`, the Inhibition in the test on Staphylococcus aureus was 14.81%; with Acinetobacter baumannii, 14.56%; in the test with Escherichia coli, 8.66%; in the test with Klebsiella pneumoniae, 9.37%; in the test with Candida albicans, 0.84%; with Cryptococcus neoformans it was -12.19%.
As for `COc1ccc(C(=O)Oc2cccnc2O)cc1`, the Inhibition in the test with Staphylococcus aureus is -4.34%; in the test with Acinetobacter baumannii it was 16.28%; in the test with Escherichia coli it was -5.51%; with Klebsiella pneumoniae, 12.02%; in the test with Candida albicans, 4.27%; in the test with Cryptococcus neoformans, -4.22%.
With `O=C(Nc1cccc2ccccc12)c1cc2c(cc1Br)OCO2`, the Inhibition in the test with Staphylococcus aureus was 5.22%; in the test with Acinetobacter baumannii, 3.29%; in the test on Escherichia coli, 17.42%; with Klebsiella pneumoniae, 10.46%; with Candida albicans it was 2.94%; in the test with Cryptococcus neoformans it was -19.33%.
As to `[O-][n+]1nc2ccccc2c2ccccc21`, the Inhibition in the test on Staphylococcus aureus was 3.86%; with Acinetobacter baumannii, -1.94%; with Escherichia coli it was -9.04%; with Klebsiella pneumoniae it was 13.55%; with Candida albicans, 6.35%; in the test on Cryptococcus neoformans it was 8.25%.
Take `CCCCCCC(C)OC(=O)c1ccccc1C(=O)O` (centres undefined): the Inhibition in the test with Staphylococcus aureus was 12.97%; in the test on Acinetobacter baumannii, -3.64%; with Escherichia coli it was -2.32%; in the test with Klebsiella pneumoniae, 24.05%; with Candida albicans, 18.6%; with Cryptococcus neoformans it was -16.02%.
For `CC1=NC2=CC=CC3=NC(C(Cl)(Cl)Cl)=NC(=N1)N23`, the Inhibition in the test with Staphylococcus aureus was -3.19%; in the test with Acinetobacter baumannii, 10.22%; with Escherichia coli, 9.49%; in the test on Klebsiella pneumoniae, 11.94%; with Candida albicans, 1.15%; in the test on Cryptococcus neoformans, -10.05%.
Consider `CCOC(=O)c1ccc(NC(=O)Oc2cc(C)c(Cl)cc2C(C)C)cc1`, for which the Inhibition in the test on Staphylococcus aureus is 20.21%; in the test on Acinetobacter baumannii, 9.47%; with Escherichia coli, 4.16%; with Klebsiella pneumoniae, 12.01%; in the test on Candida albicans it was 4.36%; with Cryptococcus neoformans, -1.17%.
For `CCN(CC)CCNc1c(C)cc(CO)c(Cl)c1C.O=S(=O)(O)NC1CCCCC1`, the Inhibition with Staphylococcus aureus was 5.65%; with Acinetobacter baumannii, -16.4%; in the test on Escherichia coli it was 16.33%; in the test with Klebsiella pneumoniae, 7.45%; in the test on Candida albicans, 1.43%; with Cryptococcus neoformans, -0.32%.
Consider `C=CCc1ccccc1OCC(=O)O`, for which the Inhibition with Staphylococcus aureus is 3.16%; in the test with Acinetobacter baumannii, -9.95%; in the test on Escherichia coli it was 10.02%; with Klebsiella pneumoniae it was 15.59%; in the test with Candida albicans, 5.01%; with Cryptococcus neoformans, 1.51%.
For the compound `Cn1c(=O)c2c(ncn2CCOC(=O)C(C)(C)Oc2ccc(Cl)cc2)n(C)c1=O` [THEOFIBRATE], the Inhibition in the test with Staphylococcus aureus was -5.55%; with Acinetobacter baumannii, -11.51%; in the test with Escherichia coli, 14.7%; in the test on Klebsiella pneumoniae, 11.96%; in the test with Candida albicans, 0.53%; in the test with Cryptococcus neoformans it was -5.77%.
With `CN1C(=O)CC2(C)C1=CCc1scnc12` (centres undefined), the Inhibition with Staphylococcus aureus was 8.85%; in the test on Acinetobacter baumannii, 8.37%; with Escherichia coli, 0.52%; in the test with Klebsiella pneumoniae, 4.25%; with Candida albicans, 2.6%; in the test on Cryptococcus neoformans, -1.43%.
For the compound `CN(C)CCCn1c2c3ccccc3ccc2c2oc(=O)c3ccccc3c21.Cl`, the Inhibition was 14.28% in the test on Staphylococcus aureus; -7.18% in the test with Acinetobacter baumannii; 12.65% in the test on Escherichia coli; 11.13% in the test with Klebsiella pneumoniae; 0.85% with Candida albicans; -2.35% with Cryptococcus neoformans.
As to `CC(C)(C)c1ccc(C(=O)N2CCOC23CCCCC3)cc1`, the Inhibition in the test with Staphylococcus aureus was 6.69%; in the test on Acinetobacter baumannii it was 7.06%; in the test on Escherichia coli it was 4.56%; in the test with Klebsiella pneumoniae, 2.74%; with Candida albicans it was 2.86%; with Cryptococcus neoformans, -8.62%.
Turning to `O=P(O)(O)c1cc(-c2ccccc2)oc1-c1ccccc1`, the Inhibition is -4.92% in the test with Staphylococcus aureus; 9.92% in the test with Acinetobacter baumannii; 13.72% in the test with Escherichia coli; 15.02% in the test on Klebsiella pneumoniae; 5.26% with Candida albicans; -17.53% with Cryptococcus neoformans.
On to `Nc1cc([N+](=O)[O-])ccc1N1C(=O)CCCC1=O`, for which the Inhibition was 5.36% in the test on Staphylococcus aureus; 15.02% in the test on Acinetobacter baumannii; -8.9% with Escherichia coli; 10.57% in the test on Klebsiella pneumoniae; 7.24% in the test with Candida albicans; -9.22% in the test on Cryptococcus neoformans.
For `Clc1nc(Oc2ccccc2)nc(-c2cn(-c3ccccc3)c3ccccc23)n1`, the Inhibition was 2.81% in the test with Staphylococcus aureus; 4.85% in the test on Acinetobacter baumannii; 6.07% in the test on Escherichia coli; 3.03% in the test with Klebsiella pneumoniae; -0.88% in the test on Candida albicans; -13% in the test with Cryptococcus neoformans.
Take `NNC(=O)CNC(=O)Nc1nnc(S)s1`: the Inhibition in the test on Staphylococcus aureus is 1.09%; with Acinetobacter baumannii it was 15.79%; in the test on Escherichia coli, -4.75%; in the test with Klebsiella pneumoniae it was 16.78%; in the test on Candida albicans, 2.5%; in the test on Cryptococcus neoformans, -8.13%.
In the case of `CSc1ccc2c(c1)C(N1CCN(C)CC1)Cc1ccccc1S2.O=C(O)/C=C\C(=O)O` (centres undefined), the Inhibition is -0.23% with Staphylococcus aureus; -8.02% in the test with Acinetobacter baumannii; 11.6% with Escherichia coli; 5.53% in the test with Klebsiella pneumoniae; 2.59% in the test on Candida albicans; -7.96% with Cryptococcus neoformans.
In the case of `CC(=O)OC1COC(OC(C)=O)CO1` (centres undefined), the Inhibition is -14.46% with Staphylococcus aureus; -1.98% in the test with Acinetobacter baumannii; -12.48% with Escherichia coli; 0.6% in the test with Klebsiella pneumoniae; -0.61% with Candida albicans; 10.42% in the test with Cryptococcus neoformans.
